Outcome and AC50 data for 3 compounds are collected here from PubChem BioAssay (EPA / NIEHS).

Inconclusive results are not listed. The source made the active and inactive calls. How the source made its calls, unless noted: active means hit-call score of the fitted dose curve at least 0.9, where 1 is the maximum; inactive means score below 0.9.

Read-out in test [1]: Pyruvate Dehydrogenase Kinase 4 (PDK4), PDK4 (gene 5166)
Description: LTEA_HepaRG_PDK4: Life Technologies and Expression Analysis (LTEA) Assay for Pyruvate Dehydrogenase Kinase 4 (PDK4) using HepaRG (AID 2283525). Particulars: mRNA level, 48 h; actives raise or lower the signal. An outline of the steps: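 HepaRG (human liver line), 48 h chemical exposure, 8-pt half-log CRC top 100 uM, 0.5% DMSO vehicle, duplicates. Readout: TaqMan qRT-PCR of PDK4 mRNA, housekeeping-normalized; gain/loss fit relative to DMSO baseline.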

Read-out in test [2]: NAD(P)H dehydrogenase [quinone] 1 (NQO1), NQO1 (gene 1728)
Kind of test: LTEA_HepaRG_NQO1: Life Technologies and Expression Analysis (LTEA) Assay for NAD(P)H dehydrogenase [quinone] 1 (NQO1) using HepaRG (AID 2283526). The settings on record: mRNA level, 48 h; actives raise or lower the signal. An outline of the steps: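 In this assay, gene expression is read by qRT-PCR after 48 h exposure of HepaRG cells to eight concentrations (max 100 uM, half-log) in 0.5% DMSO. Each chemical runs in duplicate, and activity is scored relative to vehicle.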

Read-out in test [3]: Nuclear factor erythroid 2-related factor 2 (Homo sapiens) (UniProt Q16236)
Kind of test: LTEA_HepaRG_NFE2L2: Life Technologies and Expression Analysis (LTEA) Assay for Nuclear factor erythroid 2-related factor 2 (NFE2L2) Transcription Factor using HepaRG (AID 2283527).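 Further: TaqMan qRT-PCR transcript level normalised to ACTB GAPDH and POLR2A housekeeping genes.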 Particulars: mRNA level, 48 h; actives raise or lower the signal. An outline of the steps: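 HepaRG, 48 h dosing, 8-pt half-log series from 100 uM in 0.5% DMSO, duplicates. Read-out: NFE2L2 mRNA by qRT-PCR (ACTB/GAPDH/POLR2A normalization). Bidirectional curve fit vs DMSO baseline.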

Read-out in test [4]: succinate dehydrogenase complex iron sulfur subunit B (SDHB), SDHB (gene 6390)
Description: LTEA_HepaRG_SDHB: Life Technologies and Expression Analysis (LTEA) Assay for succinate dehydrogenase complex iron sulfur subunit B (SDHB) using HepaRG (AID 2283528). The settings on record: mRNA level, 48 h; actives raise or lower the signal. The gist of the method: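 HepaRG cells (~100,000/well, plated 48 h) exposed in duplicate for 48 h in serum-free induction medium to 8-point half-log series from 100 uM in 0.5% DMSO; mRNA by qRT-PCR normalised to ACTB, GAPDH, POLR2A; bidirectional fit versus DMSO.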

Read-out in test [5]: Signal transducer and activator of transcription 3 (Homo sapiens) (UniProt P40763)
Description: LTEA_HepaRG_STAT3: Life Technologies and Expression Analysis (LTEA) Assay for Signal transducer and activator of transcription (STAT3) using HepaRG (AID 2283529). Particulars: mRNA level, 48 h; actives raise or lower the signal. The gist of the method: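 HepaRG, 48 h exposure, 8-pt half-log series (top 100 uM), 0.5% DMSO vehicle, duplicates. Readout: STAT3 transcript by Fluidigm qRT-PCR, housekeeping-normalized; bidirectional fit vs DMSO baseline.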

Read-out in test [6]: solute carrier (SLCO1B1), SLCO1B1 (gene 10599)
Kind of test: LTEA_HepaRG_SLCO1B1: Life Technologies and Expression Analysis (LTEA) Assay for solute carrier (SLCO1B1) using HepaRG (AID 2283530). Particulars: mRNA level, 48 h; actives raise or lower the signal. An outline of the steps:
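HepaRG, serum-free induction medium, 48 h dosing, 8-pt half-log from 100 uM, 0.5% DMSO vehicle, duplicates. Readout: SLCO1B1 mRNA, qRT-PCR, ACTB/GAPDH/POLR2A normalization; up or down fit vs DMSO.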

Read-out in test [7]: sulfotransferase 2A1 (SULT2A1), SULT2A1 (gene 6822)
Kind of test: LTEA_HepaRG_SULT2A1: Life Technologies and Expression Analysis (LTEA) Assay for sulfotransferase 2A1 (SULT2A1) using HepaRG (AID 2283531). Particulars: mRNA level, 48 h; actives raise or lower the signal. The gist of the method: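 Transcript levels of SULT2A1, quantified by qRT-PCR and normalized to three housekeeping genes, serve as the readout. Human HepaRG cultures receive test chemicals for 48 h at up to 100 uM in half-log steps, with 0.5% DMSO vehicle.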

Read-out in test [8]: Transforming Growth Factor (TGFA), TGFA (gene 7039)
Kind of test: LTEA_HepaRG_TGFA: Life Technologies and Expression Analysis (LTEA) Assay for Transforming Growth Factor (TGFA) using HepaRG (AID 2283532). The settings on record: mRNA level, 48 h; actives raise or lower the signal. The gist of the method:
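qRT-PCR read-out of TGFA transcript, normalized to three housekeeping genes, fitted bidirectionally against 0.5% DMSO baseline. Human HepaRG cultures received chemicals for 48 h at eight half-log concentrations, top 100 uM.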

Read-out in test [9]: Transforming Growth Factor (TGFB1), TGFB1 (gene 7040)
Description: LTEA_HepaRG_TGFB1: Life Technologies and Expression Analysis (LTEA) Assay for Transforming Growth Factor (TGFB1) Transporter using HepaRG (AID 2283533). Particulars: mRNA level, 48 h; actives raise or lower the signal. An outline of the steps: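 HepaRG, 48 h post-plating, switched to serum-free induction medium; chemicals 100 uM top, half-log, 8 pts, 0.5% DMSO, dup; 48 h exposure; RNA → Fluidigm TaqMan qRT-PCR; norm ACTB/GAPDH/POLR2A; bidirectional fit vs DMSO.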

Read-out in the next test: TIMP1, TIMP1 (gene 7076)
Kind of test: LTEA_HepaRG_TIMP1: Life Technologies and Expression Analysis (LTEA) Assay for TIMP1 using HepaRG (AID 2283534). Particulars: mRNA level, 48 h; actives raise or lower the signal. An outline of the steps:
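Readout is TIMP1 mRNA level measured by qRT-PCR and normalized to three housekeeping genes. Human HepaRG cells were treated for 48 h in duplicate at eight concentrations up to 100 uM (0.5% DMSO); gain or loss fitted against DMSO.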

Read-out in test [10]: Tumor necrosis factor receptor 1 (TNFRSF1A), TNFRSF1A (gene 7132)
Description: LTEA_HepaRG_TNFRSF1A: Life Technologies and Expression Analysis (LTEA) Assay for Tumor necrosis factor receptor 1 (TNFRSF1A) using HepaRG (AID 2283535). The settings on record: mRNA level, 48 h; actives raise or lower the signal. An outline of the steps:
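Read-out is TNFRSF1A transcript level by TaqMan qRT-PCR, normalized to three housekeeping genes, scored as gain or loss of signal versus 0.5% DMSO. Human HepaRG cells received test chemicals for 48 h at up to 100 uM (half-log series).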

Read-out in test [11]: Thyroid Hormone Responsive (THRSP), THRSP (gene 7069)
Kind of test: LTEA_HepaRG_THRSP: Life Technologies and Expression Analysis (LTEA) Assay for Thyroid Hormone Responsive (THRSP) using HepaRG (AID 2283536). Particulars: mRNA level, 48 h; actives raise or lower the signal. An outline of the steps: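 qRT-PCR read-out (Fluidigm TaqMan), housekeeping-normalized (ACTB/GAPDH/POLR2A). HepaRG, 48 h chemical exposure, 8-pt half-log series from 100 uM in 0.5% DMSO, duplicates. Bidirectional curve fit vs 0.5% DMSO baseline.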

Read-out in test [12]: Cellular tumor antigen p53 (Homo sapiens) (UniProt P04637)
Description: LTEA_HepaRG_TP53: Life Technologies and Expression Analysis (LTEA) Assay for Tumor Protein P53 (TP53) using HepaRG (AID 2283537). The settings on record: mRNA level, 48 h; actives raise or lower the signal. An outline of the steps:
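Differentiated HepaRG cells in serum-free induction medium exposed 48 h in duplicate to 8 half-log concentrations, top 100 uM, 0.5% DMSO. TP53 mRNA by TaqMan qRT-PCR (Fluidigm), normalized to ACTB, GAPDH, POLR2A; fitted bidirectionally versus DMSO.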

Read-out in test [13]: UDP glucuronosyltransferase (UGT1A1), UGT1A1 (gene 54658)
Kind of test: LTEA_HepaRG_UGT1A1: Life Technologies and Expression Analysis (LTEA) Assay for UDP glucuronosyltransferase (UGT1A1) using HepaRG (AID 2283538). Particulars: mRNA level, 48 h; actives raise or lower the signal. The gist of the method: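 mRNA induction or loss of UGT1A1, by TaqMan qRT-PCR, in duplicate HepaRG wells after 48 h exposure to half-log dilutions topping at 100 uM; DMSO (0.5%) served as baseline.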

Read-out in test [14]: UDP glucuronosyltransferase (UGT1A6), UGT1A6 (gene 54578)
Kind of test: LTEA_HepaRG_UGT1A6: Life Technologies and Expression Analysis (LTEA) Assay for UDP glucuronosyltransferase (UGT1A6) using HepaRG (AID 2283539). The settings on record: mRNA level, 48 h; actives raise or lower the signal. The gist of the method: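 HepaRG, 48 h post-plating switch to serum-free induction medium; chemical 48 h, 100 uM top, half-log x8, duplicate, 0.5% DMSO. Phenobarbital 1mM induction control. UGT1A6 mRNA by TaqMan qRT-PCR; gain/loss fit vs DMSO.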

Read-out in test [15]: X-box binding protein 1 (XBP1), XBP1 (gene 7494)
Kind of test: LTEA_HepaRG_XBP1: Life Technologies and Expression Analysis (LTEA) Assay for X-box binding protein 1 (XBP1) using HepaRG (AID 2283540). The settings on record: mRNA level, 48 h; actives raise or lower the signal. An outline of the steps:
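Transcript levels of XBP1, measured by qRT-PCR and normalised to three housekeeping genes, were fitted bidirectionally relative to 0.5% DMSO controls. Human HepaRG cells received eight-point half-log dilutions from 100 uM for 48 h.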

Test [16] in a line: LTEA_HepaRG_LDH_cytotoxicity: Cytotoxicity Assessment in the Life Technologies and Expression Analysis (LTEA) Assay (AID 2283563; active means hit-call score of the fitted dose curve at least 0.9, where 1 is the maximum). An outline of the steps:
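Cells were thawed and plated for 48 h. Medium was then replaced with serum-free induction medium. Chemicals (8 half-log points, maximum 100 uM, 0.5% DMSO) were added in duplicate for 48 h, after which spent medium was assayed for LDH.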

Test [17] in a line: TOX21_p53_BLA_p2_viability: Viability Assessment in the Tox21 HCT-116 p53 Agonism Beta-lactamase Assay, Phase 2 (AID 2283591; active means hit-call score of the fitted dose curve at least 0.9, where 1 is the maximum;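 further: compound exposure lasted 16 h at 37 °C; actives lower the ATP signal meaning cytotoxicity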). The gist of the method:
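HCT116 p53-bla cells, 4000/well, dosed after 5 h plating (217-fold dilution of DMSO stocks) and incubated 16 h at 37C. Viability taken as cellular ATP by CellTiter-Glo luminescence after 30 min RT; signal loss marks cytotoxicity.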

Test [18] addresses Cellular tumor antigen p53 (Homo sapiens) (UniProt P04637). Description: TOX21_p53_BLA_p2_ratio: Tox21 HCT-116 p53 Agonism Beta-lactamase Assay, Ratio, Phase 2 (AID 2283592; active means hit-call score of the fitted dose curve at least 0.9, where 1 is the maximum). The gist of the method:
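Plated HCT116 p53-bla cells (4000/well) received compound after 5 h, then 16 h at 37C/5% CO2. CCF4-AM added, 2 h RT. Ratio of 460 to 530 nm emission taken as the p53 reporter signal.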

Test [19] is described as follows: ATG_XTT_Cytotoxicity: Cytotoxicity Assessment in the Attagene TRANS-FACTORIAL HepG2 Assay (AID 2283584; active means hit-call score of the fitted dose curve at least 0.9, where 1 is the maximum;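 on AC50: cells exposed to compound for 24 h before reading; active means loss of viability signal versus DMSO baseline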). An outline of the steps: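 Cells: human HepG2, transiently transfected with MRTU reporter constructs. Exposure 24 h. Readout: XTT, cell number. Baseline/neg ctrl DMSO; loss-of-signal scored.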

Sequence of Nuclear factor erythroid 2-related factor 2 (Homo sapiens) (Q16236 whole entry, looked up): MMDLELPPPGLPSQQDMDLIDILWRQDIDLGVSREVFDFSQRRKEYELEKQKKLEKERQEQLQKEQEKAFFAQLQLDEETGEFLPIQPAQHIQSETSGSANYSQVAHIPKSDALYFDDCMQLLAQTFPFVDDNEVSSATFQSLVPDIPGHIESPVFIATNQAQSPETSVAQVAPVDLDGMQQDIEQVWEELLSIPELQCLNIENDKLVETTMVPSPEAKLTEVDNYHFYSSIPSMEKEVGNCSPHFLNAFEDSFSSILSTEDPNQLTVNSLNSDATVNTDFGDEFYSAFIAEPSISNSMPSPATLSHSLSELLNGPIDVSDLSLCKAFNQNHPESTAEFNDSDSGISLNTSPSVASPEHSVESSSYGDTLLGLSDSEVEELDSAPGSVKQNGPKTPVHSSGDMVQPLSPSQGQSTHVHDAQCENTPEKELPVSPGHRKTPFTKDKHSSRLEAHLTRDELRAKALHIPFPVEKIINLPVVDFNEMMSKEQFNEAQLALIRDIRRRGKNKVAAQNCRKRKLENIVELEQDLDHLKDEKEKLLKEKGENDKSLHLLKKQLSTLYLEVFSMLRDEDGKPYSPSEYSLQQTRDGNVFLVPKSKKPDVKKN
Sequence of Cellular tumor antigen p53 (Homo sapiens) (P04637 whole entry, looked up): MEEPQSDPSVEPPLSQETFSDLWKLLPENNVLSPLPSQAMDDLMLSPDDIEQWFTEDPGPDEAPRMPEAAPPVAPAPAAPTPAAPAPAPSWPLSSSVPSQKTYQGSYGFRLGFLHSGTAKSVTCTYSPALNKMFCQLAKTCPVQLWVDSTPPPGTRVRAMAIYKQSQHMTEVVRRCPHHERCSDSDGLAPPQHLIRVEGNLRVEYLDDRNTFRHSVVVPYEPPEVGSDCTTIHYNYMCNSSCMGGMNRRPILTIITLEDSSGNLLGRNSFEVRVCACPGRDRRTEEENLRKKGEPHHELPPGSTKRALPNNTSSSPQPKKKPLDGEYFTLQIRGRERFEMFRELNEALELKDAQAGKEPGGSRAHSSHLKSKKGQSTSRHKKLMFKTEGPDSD
Sequence of Signal transducer and activator of transcription 3 (Homo sapiens) (P40763 whole entry, looked up): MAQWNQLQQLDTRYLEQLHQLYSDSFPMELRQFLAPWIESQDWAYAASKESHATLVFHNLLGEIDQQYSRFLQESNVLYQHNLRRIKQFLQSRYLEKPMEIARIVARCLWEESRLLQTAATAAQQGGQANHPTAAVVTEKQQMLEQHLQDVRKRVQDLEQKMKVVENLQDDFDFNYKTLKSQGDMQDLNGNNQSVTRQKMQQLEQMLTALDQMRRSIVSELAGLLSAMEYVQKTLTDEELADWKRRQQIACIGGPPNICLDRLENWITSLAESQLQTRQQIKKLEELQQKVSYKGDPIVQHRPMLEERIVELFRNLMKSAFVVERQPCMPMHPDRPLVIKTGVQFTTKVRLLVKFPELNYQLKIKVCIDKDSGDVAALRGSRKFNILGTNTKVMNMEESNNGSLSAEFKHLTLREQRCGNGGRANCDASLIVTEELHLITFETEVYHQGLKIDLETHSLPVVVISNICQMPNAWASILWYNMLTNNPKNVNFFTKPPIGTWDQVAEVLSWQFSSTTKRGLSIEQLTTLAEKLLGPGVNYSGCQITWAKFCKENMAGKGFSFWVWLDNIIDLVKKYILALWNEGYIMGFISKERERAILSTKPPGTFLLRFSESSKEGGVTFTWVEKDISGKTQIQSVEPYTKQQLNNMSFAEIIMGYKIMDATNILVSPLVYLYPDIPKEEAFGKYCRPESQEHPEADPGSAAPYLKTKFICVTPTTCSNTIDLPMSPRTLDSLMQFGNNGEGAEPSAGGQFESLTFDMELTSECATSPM

For `c1ccc2c(c1)Cc1ccccc1-2`, the outcome in [1], in [2], in test [3], in [4], in test [5] and in test [6] was inactive. For the same compound, the outcome was “inactive” in test [7]; “inactive” in test [8]; “inactive” in test [9]; “inactive” with TIMP1, TIMP1 (gene 7076); “inactive” in test [10]; “inactive” in test [11]. Also, the call in test [12], in [13], in [14], in [15], in test [16] and in test [17] was inactive. Further, in [18], the outcome was inactive.

On to `C#C[C@]1(O)CC[C@H]2[C@@H]3CCC4=CC(=O)CC[C@@H]4[C@H]3CC[C@@]21C`, for which the outcome in test [1], in test [2], in test [3], in [4], in test [5] and in test [6] was inactive. Also, the outcome in test [8] was “inactive”; in test [9] it was “inactive”; in the test with TIMP1, TIMP1 (gene 7076) it was “inactive”; in test [10], “inactive”; in test [12], “inactive”; in [14], “inactive”. In addition, the outcome in [15], in test [16] and in [19] was inactive. The concentration at half-maximal activity (AC50) was 15.9 µM (active) in test [7], 0.0729 µM (active) in test [11] and 2.19 µM (active) in [13].

In the case of `CCCCCCCCCCCCN1CCCC1=O`, the compound was called inactive in test [1], in [2], in test [3], in [4], in test [5] and in test [6]. In addition, the outcome in [7] was “inactive”; in test [8], “inactive”; in [9], “inactive”; with TIMP1, TIMP1 (gene 7076) it was “inactive”; in [10], “inactive”; in test [11] it was “inactive”. Besides, the compound was classed as inactive in [12], in test [13], in test [14], in test [15], in test [16] and in test [17]. Further, the outcome in test [18] was inactive. The half-maximal activity concentration (AC50) in test [19] was 155 µM (active).

For orientation: AC50 means the concentration giving half of the maximal activity seen.
